HIV TAR-Tat: HIV-1 TAR-Tat binding disruption | HIV-1 TAR RNA, Tat peptide displacement FRET; stronger effect = higher value | z-score (test concentration not listed) | hit rate 0.6% among 100,000 | AID 1259389; active means z-score of 3 or more in at least 2 runs
CDC25B-CDK2 inh: human CDC25B-CDK2/CyclinA binding inhibition; HTRF CDC25B-CDK2/CyclinA binding, anti-His/anti-Flag; stronger effect = higher value; P30305+P24941; hit rate 0.72% among 94,000; z-score (test concentration not listed); in the data active means z-score above about 3.2
Each line names hits and unclear results; the compound was inactive in the other large screens; ! = not confirmed by another sample. The list is not random: actives were taken first. Their share in the collection is about 0.93%.

COc1ccc(C2CC(=O)N3CN(Cc4ccco4)CSC3=C2C#N)c(OC)c1 (configuration not stated)	CDC25B-CDK2 inh 5.93
Cn1c(C(=O)Nc2ccc(S(N)(=O)=O)cc2)cc2c(=O)n3ccccc3nc21	HIV TAR-Tat 27 (no result: CDC25B-CDK2 inh)
CN(C)c1cc(-c2cccc([N+](=O)[O-])c2)oc(=O)c1Cl	none (no result: HIV TAR-Tat)
O=C1c2ccccc2-c2onc3c(N4CCN(c5ccc(F)cc5)CC4)cc(NCCO)c1c23	none
CCCCN1C(=O)c2c(NC(C)=O)c3ccccc3n2CC1(C)C(=O)NC1CCCC1 (configuration not stated)	none (no result: CDC25B-CDK2 inh)
COc1ccc(-c2noc(CSc3nnc(C)n3-c3cccc(C)c3)n2)cc1OC	none
CCCC1=NN(S(=O)(=O)c2ccc(C)cc2)C(O)(C(F)(F)F)C1 (configuration not stated)	none (no result: HIV TAR-Tat)
O=C1CCCC2=C1C(c1cccs1)N(S(=O)(=O)c1ccc(Cl)cc1)c1ccccc1N2 (configuration not stated)	none (no result: CDC25B-CDK2 inh)
CCOc1cccc(-c2nc3c(c(=O)[nH]2)Cc2cccc(OCC)c2O3)c1O	HIV TAR-Tat 7.23
COC(=O)c1cc2sccc2n1CC(=O)N(C)c1ccccc1	none
CC1CCCN(Cc2nc3c(c(=O)n(C)c(=O)n3C)n2CCCO)C1 (configuration not stated)	none
Cc1noc(C(=O)Nc2cc(Br)ccc2O)c1Cl	none
CCOc1ccc(C2C3=C(CCCC3=O)NC3=C2C(=O)c2ccccc23)cc1 (configuration not stated)	none
COc1ccc2scc(N3CCC(C(N)=O)CC3)c(=O)c2c1	none (no result: CDC25B-CDK2 inh)
O=C(O)/C=C/c1ccc(O)c(O)c1	none
Cc1ccc(Nc2ncnc3ccccc23)cc1C	CDC25B-CDK2 inh 11! (no result: HIV TAR-Tat)
CCCN1CCN(C(=O)C2=C(C)C(=O)OC23CCN(CC)CC3)CC1	none (no result: CDC25B-CDK2 inh)
COc1cccc(C2CC(=O)N3CN(Cc4ccco4)CSC3=C2C#N)c1 (configuration not stated)	CDC25B-CDK2 inh 15.2
CC(C)c1ccc(C2CC(=O)N3CN(Cc4ccco4)CSC3=C2C#N)cc1 (configuration not stated)	none
NNc1nc2ccccc2[nH]c1=S	CDC25B-CDK2 inh 5.5 (no result: HIV TAR-Tat)
Cc1cc(=O)n2nc(N3CCC(C(=O)NCCCN4CCOCC4)CC3)sc2n1	none
Cc1cccn2c(=O)c3cc(C(=O)Nc4ccc(S(N)(=O)=O)cc4)n(C)c3nc12	HIV TAR-Tat 43 (no result: CDC25B-CDK2 inh)
COc1cc(C2CC(=O)N3CN(c4ccc(Cl)cc4)CSC3=C2C#N)ccc1O (configuration not stated)	HIV TAR-Tat 25.2, CDC25B-CDK2 inh 4.18
O=C(CSc1nc2ccc(NC(=O)c3ccco3)cc2s1)Nc1nccs1	none
CCCNC(=S)Nc1ccc(Cl)cc1	none (no result: HIV TAR-Tat)
O=C(c1ccc(CN2C(=O)CSc3ncccc32)cc1)N1CCc2ccccc21	none (no result: CDC25B-CDK2 inh)
CC(C)CCNC(=O)Nc1c[nH]c(=O)[nH]c1=O	none (no result: CDC25B-CDK2 inh)
O=S(=O)(N=Nc1c(O)[nH]c2ccc(Br)cc12)c1cccc2ccccc12	none (no result: HIV TAR-Tat)
O=C(NCCCO)Nc1ccc2nc(-c3ccccc3)c(-c3ccccc3)nc2c1	none (no result: HIV TAR-Tat)
COc1cc(Cl)c(C)cc1Nc1c2c(nc3ncnn13)CCC2	none (no result: CDC25B-CDK2 inh)
CN(C)CCCNc1cc(N2CCN(c3ccccn3)CC2)c2noc3c2c1C(=O)c1ccccc1-3	HIV TAR-Tat 7.24
Cc1ccc(Cl)c2c1NC(=O)C2(O)CC(=O)c1ccccc1 (configuration not stated)	CDC25B-CDK2 inh 16.8
CCOc1ccc(N2CSC3=C(C#N)C(c4cccs4)CC(=O)N3C2)cc1 (configuration not stated)	CDC25B-CDK2 inh 4.05
COc1ccc(C2CC(=O)N3CN(CCC(C)C)CSC3=C2C#N)cc1OC (configuration not stated)	CDC25B-CDK2 inh 4.73
CC(C)c1nn2c(=O)cc(COC(=O)c3ccccc3F)nc2s1	none (no result: CDC25B-CDK2 inh)
CSc1ccc(C2CC(=O)N3CN(c4ccc(F)cc4)CSC3=C2C#N)cc1 (configuration not stated)	CDC25B-CDK2 inh 5.2
Nc1ncc(S(=O)(=O)O)s1	none (no result: HIV TAR-Tat)
COc1ccc2c3c([nH]c2c1)C(C)(C(=O)O)NCC3 (configuration not stated)	none
COc1ccc(S(=O)(=O)c2cnc3cc(OC)c(OC)cc3c2Nc2ccc(F)cc2)cc1	none
Cc1ccc(Nc2c(-c3ccc(Cl)cc3)c(=O)c2=O)cc1F	none (no result: CDC25B-CDK2 inh)
O=C(O)CSCC(=O)Nc1cc(C(F)(F)F)cc(C(F)(F)F)c1	CDC25B-CDK2 inh 8.4 (no result: HIV TAR-Tat)
COc1cc(NC(=O)COc2ccc(-n3cnnn3)cc2)c(OC)cc1Cl	HIV TAR-Tat 4.6
Cc1ccc(S(=O)(=O)c2c(N)n(CCO)c3nc4ccccc4nc23)cc1	CDC25B-CDK2 inh 18 (no result: HIV TAR-Tat)
CCc1ccc(N2CSC3=C(C#N)C(c4cccs4)CC(=O)N3C2)cc1 (configuration not stated)	CDC25B-CDK2 inh 6.2
Cc1ccc(N2CSC3=C(C#N)C(c4cccs4)CC(=O)N3C2)cc1 (configuration not stated)	CDC25B-CDK2 inh 4.1
N#Cc1c(N)nc2c(c1-c1ccc3c(c1)OCO3)CCCC2	none (no result: HIV TAR-Tat)
Cc1sc2ncn(CC(=O)N3CCOCC3)c(=O)c2c1S(=O)(=O)N1CCOCC1	none
Cc1cc(C(=O)N2N=C(C3CC3)CC2(O)C(F)(F)F)c2ccccc2n1 (configuration not stated)	none (no result: HIV TAR-Tat)
O=c1[nH]c(CSc2nnc(-c3cccnc3)n2-c2ccccc2)nc2ccccc12	none
OCC1O[C@H]([S-])[C@@H](O)C(O)[C@@H]1O.[Au+] (some centres not stated)	CDC25B-CDK2 inh 19.3 (no result: HIV TAR-Tat)
COc1cccc2c1NC(C(=O)O)C1CC=CC21 (configuration not stated)	HIV TAR-Tat 41.8
c1coc(C2Oc3ccccc3C3CC(c4cccs4)=NN32)c1 (configuration not stated)	none (no result: HIV TAR-Tat)
Fc1ccc(NC(c2nnc(-c3ccccc3)o2)c2ccccc2F)cc1F (configuration not stated)	none (no result: CDC25B-CDK2 inh)
CCCS(=O)(=O)c1ncc(Cl)c(C(=O)Nc2nnc(C(C)C)s2)n1	none
CC(C)(C)C(=O)OCc1noc(-c2ccc(Cl)c(Cl)c2)n1	none (no result: HIV TAR-Tat)
N#Cc1ccc(-c2cc(C(=O)O)c3c(ccc4ccccc43)n2)cc1	CDC25B-CDK2 inh 12 (no result: HIV TAR-Tat)
COc1cccc2c1Oc1[nH]c(-c3ccccc3F)nc(=S)c1C2	none
CCOC(=O)c1ccc2c(c1)[C@@H]1C=CC[C@@H]1[C@H](c1ccc(C(=O)OC)cc1)N2	none
OCCCNC(=S)Nc1ccc2nc(-c3ccccc3)c(-c3ccccc3)nc2c1	CDC25B-CDK2 inh 5.86 (no result: HIV TAR-Tat)
COCC1=CC2CC(C1)C[B-]1(C2)Oc2cccc3ccc[n+]1c23 (configuration not stated)	CDC25B-CDK2 inh 5.18 (no result: HIV TAR-Tat)
O=C(NC1CC1)c1ccc2cccc(O)c2n1	none (no result: CDC25B-CDK2 inh)
CC12CCC(C1)C(C)(C)C2NS(=O)(=O)c1ccc(C#N)cc1 (configuration not stated)	none (no result: HIV TAR-Tat)
OCC1O[C@H](O)C(Cl)C(O)C1O (some centres not stated)	none (no result: HIV TAR-Tat)
Cc1cc(NC(=O)c2cc3c(=O)n4cccc(C)c4nc3n2C)ccc1Br	none (no result: CDC25B-CDK2 inh)
O=C(O)c1c[nH]c2c(ccc3ccccc32)c1=O	HIV TAR-Tat 9.3
c1ccc(-c2cc(N3CCCCC3)n3cnnc3n2)cc1	none
COc1ccc(C2CC(=O)N3CN(C(C)c4ccccc4)CSC3=C2C#N)cc1 (configuration not stated)	CDC25B-CDK2 inh 5.31
Cc1[nH]c(=O)[nH]c(=O)c1S(=O)(=O)Nc1ccc2oc(-c3ccncc3)nc2c1	HIV TAR-Tat 6.21 (no result: CDC25B-CDK2 inh)
